Here are results for 17 compounds from the antibiotic and cytotoxicity screens of Wong et al. (2023).

About 3,300 (8.5%) of roughly 39,000 compounds were called active. What follows is part of a selection rich in actives, with near analogues and random picks from the rest.

The assay relates to HepG2. Kind of assay: cytotoxicity call (relative viability < 0.9). The conditions noted are these: 10 µM.
In the case of `CC(=O)c1ccc2c(c1)N(CCCN1CCN(CCO)CC1)c1ccccc1S2.O=C(O)C=CC(=O)O`, the cytotoxicity call is “inactive”.

On to `COc1cccc(-c2ccc3c(c2)O[C@H](CN(C)C(=O)C2CCOCC2)[C@@H](C)CN([C@@H](C)CO)S3(=O)=O)c1`, for which the cytotoxicity call was “inactive”.

For `CC(=O)O[C@@]1(C)C[C@@H](O)[C@@H]2C=CO[C@@H](O[C@@H]3O[C@H](CO)[C@@H](O)[C@H](O)[C@H]3O)[C@@H]21`, the cytotoxicity call was “inactive”.

In the case of `C=CCOC(=O)[C@@H]1[C@H]2C(=O)O[C@H](c3ccccc3)[C@H](c3ccccc3)N2[C@H](c2ccc(OCCOC(=O)[C@H]3C[C@H]4C(=O)NCC(=O)N4[C@H]3c3ccc(O)cc3)cc2)[C@@]12C(=O)Nc1ccc(I)cc12`, the cytotoxicity call was “inactive”.

Consider `COc1ccc(NC(=O)Nc2ccc3c(c2)C(=O)N([C@@H](C)CO)C[C@@H](C)[C@H](CN(C)Cc2ccc(Oc4ccccc4)cc2)O3)cc1`, for which the cytotoxicity call is “inactive”.

Take `COc1ccc(S(=O)(=O)Nc2ccc3c(c2)C(=O)N([C@@H](C)CO)C[C@@H](C)[C@H](CN(C)S(=O)(=O)c2ccc(OC)cc2)O3)cc1`: the cytotoxicity call was “inactive”.

As to `CC(/C=C/C(=O)NO)=C\c1ccccc1OCc1cn(CC[C@@H]2OC(=O)[C@H](Cc3ccccc3)N3CC4=C[C@@H](C5CC5)n5c(=O)n(C)c(=O)n5[C@H]4[C@H]23)nn1`, the cytotoxicity call is “inactive”.

As to `C[C@H](CO)N1C[C@H](C)[C@@H](CN(C)S(C)(=O)=O)Oc2ccc(NC(=O)Nc3ccc(C(F)(F)F)cc3)cc2CC1=O`, the cytotoxicity call is “inactive”.

As for `Cc1ccc(S(=O)(=O)N(C)C[C@H]2Oc3ccc(NS(=O)(=O)c4cccs4)cc3C(=O)N([C@H](C)CO)C[C@@H]2C)cc1`, the cytotoxicity call was “inactive”.

As to `Nc1ccc(C(=O)O)c(O)c1`, the cytotoxicity call is “inactive”.

Take `COC(=O)Cc1csc(CC(N)=O)n1`: the cytotoxicity call is “active”.

As for `C[C@@H]1CN([C@H](C)CO)C(=O)c2cc(C3=CCCC3)cnc2O[C@@H]1CN(C)S(=O)(=O)c1cn(C)cn1`, the cytotoxicity call is “inactive”.

`CC(C)NC(=O)N(C)C[C@@H]1Oc2c(NC(=O)Nc3ccc4c(c3)OCO4)cccc2C(=O)N([C@@H](C)CO)C[C@H]1C`: the cytotoxicity call is “active”.

Turning to `O=c1nc[nH]c2c1ncn2[C@@H]1O[C@H](CO)[C@@H](O)[C@H]1O`, the cytotoxicity call is “inactive”.

As for `C[C@@H]1CN([C@H](C)CO)C(=O)c2cccc(NC(=O)Nc3ccc(C(F)(F)F)cc3)c2O[C@H]1CN(C)Cc1ccc(-c2ccccc2)cc1`, the cytotoxicity call was “inactive”.

With `C[C@@H]1CCCCO[C@@H](CN(C)Cc2ccccc2)[C@H](C)CN([C@@H](C)CO)C(=O)c2cc(NS(=O)(=O)c3cccs3)ccc2O1`, the cytotoxicity call is “inactive”.

In the case of `COc1ccc(NC(=O)Nc2ccc3c(c2)CC(=O)N([C@@H](C)CO)C[C@H](C)[C@@H](CN(C)CC2CCCCC2)O3)cc1`, the cytotoxicity call is “inactive”.
